# Screening results: PubChem, National Center for Advancing Translational Sciences (NCATS)
# BAZ2B inh – BAZ2B (human) inhibition; AlphaScreen BAZ2B-H3K14Ac peptide displacement; Potency, µM (series often up to 114 µM), inactives show top-dose activity change, negative = inhibition, most hits filed as inhibitors; 360,000 compounds, 4.4% hits; AID 504333; note: % is set by controls: 0 for no effect and ±100 for the full control effect; nearly all actives have a fitted effect of over 60% in size
#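 Inhibition is scored as reduced AlphaScreen emission. The BAZ2B/b-H3(5-23)K14Ac complex (50 nM each) in PBS pH 7.4, 0.01% Tween-20 meets compound (up to 110 uM) for 30 min at RT before bead addition.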
# HP1b chromo inh – HP1-beta chromodomain-methylated histone interaction inhibition; P83916; AlphaScreen HP1-beta / biotin-H3K9me3 peptide binding; Potency, µM (series often up to 114 µM), for the others: at the top dose activity change, negative = inhibition, actives largely listed as inhibitors; 390,000 compounds, 0.56% hits; AID 540317; note: nearly all actives have a fitted effect of over 70% in size
# Target sequence (P83916 whole entry, looked up): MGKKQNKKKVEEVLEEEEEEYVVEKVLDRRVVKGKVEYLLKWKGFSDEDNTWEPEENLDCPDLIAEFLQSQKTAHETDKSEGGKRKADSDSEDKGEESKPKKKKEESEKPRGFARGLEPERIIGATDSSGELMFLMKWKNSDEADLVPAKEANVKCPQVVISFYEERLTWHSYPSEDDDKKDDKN
#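 HP1-beta protein (50 nM final) preincubated 30 min at room temperature with biotinylated H3(1-18)K9me3 peptide (50 nM) in PBS pH 7.4, 0.01% Tween-20, then compound added for 30 min. AlphaScreen streptavidin donor/nickel chelate acceptor beads (10 ug/mL final), 30 min dark, luminescence read.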
# G9a block – G9a (human) methyltransferase inhibition. 350,000 compounds, 8.8% hits. G9a H3K9 monomethylation, AlphaScreen, 2 h. Potency, µM (doses to about 102 µM), for the others: at the top dose activity, negative = inhibition, hits mostly inhibitors; note: % is set by controls: 0 for no effect and ±100 for the full control effect; nearly all actives have a fitted effect of over 75% in size
# Target sequence (Q96KQ7 913-1193 limits assumed): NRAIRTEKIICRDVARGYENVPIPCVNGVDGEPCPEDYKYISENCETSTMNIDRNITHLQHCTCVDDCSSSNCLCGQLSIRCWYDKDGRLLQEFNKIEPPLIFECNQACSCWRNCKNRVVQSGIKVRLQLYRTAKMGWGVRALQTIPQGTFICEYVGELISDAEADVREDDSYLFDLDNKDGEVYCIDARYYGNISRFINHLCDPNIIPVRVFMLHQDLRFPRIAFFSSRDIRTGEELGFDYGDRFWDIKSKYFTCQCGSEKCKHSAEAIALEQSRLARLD
#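 AlphaScreen read-out: biotin-H3K9 peptide (500 nM) methylation by 20 nM enzyme with 20 uM SAM, 2 h at room temperature after 15 min compound preincubation; anti-monomethyl H3K9 antibody plus donor/acceptor beads, 10 min dark.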
# JMJD2A Tudor inh – inhibitors of human JMJD2A Tudor domain; O75164; AlphaScreen JMJD2A-Tudor / H3K4me3 peptide binding; Potency, µM (highest dose often 114 µM), for the others: at the highest dose activity change, negative = inhibition, most hits filed as inhibitors; 390,000 compounds, 4.4% hits; AID 504339; note: % is set by controls: 0 for no effect and ±100 for the full control effect; nearly all actives have a fitted effect of over 50% in size
# GLS inhibitor – glutaminase GLS (human) inhibition; GLS enzymatic activity, qHTS titration; Potency, µM (doses to about 45.5 µM), for inactives: top-dose activity change, negative = inhibition, most hits filed as inhibitors; 410,000 compounds, 0.21% hits; note: % is set by controls: 0 for no effect and ±100 for the full control effect
#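 hKGA in 45 mM KH2PO4 pH 8.2, 0.02% Tween-20 with pin-transferred compounds; 1 mM L-glutamine (stock) plus glutamate oxidase/HRP/Amplex Red coupling added. Fluorescence read initially and after 30 min at RT.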
# * = called active by the depositor; ? = inconclusive; / = no result given; [ ] = dose if it differs, or a comment. Hits are enriched below; roughly 10% of the tested compounds scored in any of these assays. Calls come from the whole dose curve; as a rule, active = well fitted curve in the direction sought with a large enough effect; inconclusive = small, poorly fitted or top-dose-only effect, or another doubt; inactive = no such curve, though single readings can be large; an effect the other way counts as inactive or inconclusive. Potency is the fitted concentration of half-maximal effect.
SMILES,BAZ2B inh,HP1b chromo inh,G9a block,JMJD2A Tudor inh,GLS inhibitor
O=C(COc1ccccc1Cl)Nc1cc(-c2ccccc2F)nn1-c1ccccc1,0.8%,24.4%[57 µM],-2.7%[59 µM],-15.9%,2.2%
CCn1cc(C(=O)O)c(=O)c2cc(OC)ccc21,?,-6.9%,?,8.91µM*,-19.7%
COc1ccc(NC(=O)c2ccco2)cc1NC(=O)C(C)(C)Oc1ccc(Cl)cc1,?,-0.5%,?,-34.0%,1.7%
COCCCn1c(O)c(/C=C2\N=C(C#N)C(=Nc3ccc(C)cc3)O2)sc1=S,10µM*,?,?,?,-9.8%
CC(=O)N(CCCN1CCOCC1)Cc1ccncc1,?,26.0%,50.1µM*,0.0%[11.4 µM],-14.9%
Cn1cccc1Cc1nnc(SCC(=O)NCc2ccc(F)cc2)n1-c1ccc(F)cc1,?,15.8%,50.1µM*,-28.9%,10.3%
NC(N)=Nc1nc(CSCC/C(N)=N/S(N)(=O)=O)cs1,2.4%,19.4%,-4.4%[59 µM],22.4µM*,1.6%
CN(C)c1ccc(CNC(=O)c2cnc3sc(N4CCOCC4)nn3c2=O)cc1,?,0.6%,7.8%[59 µM],?,6.8%
Cc1ccc(-c2cc(-c3ccccc3)c(C#N)c(N)n2)o1,?,?,2.82µM*,?,42.4%
CCS(=O)(=O)N1CCN(C2CCC(c3ccccc3)CC2)CC1 (configuration not stated),50.1µM*,/,10µM*,/,/
CC(C)(C)c1ccc(CCC2OCC(C[N+]3(C)CCOCC3)O2)cc1 (configuration not stated),-19.4%,-5.5%,50.1µM*,?,1.9%
COC(=O)C1=C(O)/C(=C\c2ccc(CNS(=O)(=O)c3ccccc3)o2)N=C1C,-11.0%,-12.0%,?,?,-13.6%
O=c1nc(Oc2ccccc2)nc2ncccn12,/,/,/,/,12.8%
O=C(CNc1ccc(Cl)cc1)NNC(=S)NCc1ccccc1,-35.3%,5.6%,50.1µM*,?,?
CCCCOc1ccc(-c2nnc(-c3ccncc3)o2)cc1,9.3%,19.1%,12.5%,-9.5%,0.0%
CCOc1ccc(NC(C)C(=O)N/N=C/c2cccs2)cc1 (configuration not stated),?,-0.3%,44.7µM*,-35.6%,5.6%
CN(CC(=O)Nc1ccc(F)cc1F)S(=O)(=O)c1cccc2nsnc12,/,16.3%,2.1%[59 µM],-13.0%,-3.3%
Oc1ccc(C[C@H]2CNC(=S)N2CC2CCCN2C[C@H](Cc2ccccc2)N2C[C@H](Cc3ccc(O)cc3)N(CC3CCCCC3)C2=S)cc1 (some centres not stated),/,/,/,/,1.5%
Cc1ccc(C(=O)OCC(=O)c2ccc(S(=O)(=O)N3CCCCC3)cc2)o1,-18.0%,-11.3%,50.1µM*,?,14.6%
CC(=O)c1ccc(NC(=O)CSc2nnc3c(n2)[nH]c2ccccc23)cc1,-30.1%,40.6%,2.4%[59 µM],-21.6%,-10.3%
COc1ccc(N/C(=C(/C(Cl)=C(Cl)Cl)[N+](=O)[O-])n2nnc3ccccc32)cc1,50.1µM*,/,11.2µM*,/,/
COc1cccc(/C=C/C(=O)c2ccc(C)c([N+](=O)[O-])c2)c1,-27.8%,1.0%,?,-11.5%,-4.9%
Cc1ccc(/C=N/n2c(-c3ccco3)n[nH]c2=S)cc1,?,56.2µM*,0.631µM*,10µM*,?
C[C@@H]1CN([C@@H](C)CO)C(=O)CCCn2nncc2CO[C@H]1CN(C)C(=O)Nc1cccc(Oc2ccccn2)c1,/,/,/,/,-1.3%
Cc1ccnc(NC(c2cccc(O)c2)c2ccc3ccc(C)nc3c2O)c1 (configuration not stated),?,-24.6%,11.2µM*,?,26.5%
SMILES,BAZ2B inh,HP1b chromo inh,G9a block,JMJD2A Tudor inh,GLS inhibitor
Cc1ccc(C(Nc2ccccn2)c2ccc3cccnc3c2O)cc1 (configuration not stated),28.2µM*,-8.0%,7.94µM*,20µM*,25.8%
O=S(=O)(c1ccc(F)cc1)N1CN(Cc2ccco2)c2nc3ccccc3nc21,?,-4.3%,11.2µM*,?,6.8%
CCCC(=O)Nc1cccc(OCc2cc(=O)n3cccc(C)c3n2)c1,-3.1%,2.1%[57 µM],-2.9%[59 µM],-6.8%,-5.9%
Cc1ccc(/C=N/n2c(C)nnc2C)cc1,0.0%,2.0%,7.0%,-8.3%,9.1%
O=C(O)Cc1sc(N/N=C\c2ccncc2)nc1-c1ccccc1,-21.1%,17.2%,2µM*,-7.4%[11.4 µM],6.4%
COc1ccc(S(=O)(=O)NCCCN2CCOCC2)cc1F,-3.1%,21.8%,14.0%,-9.6%,-12.6%
CCOc1ccccc1N(CC(=O)NCc1ccco1)C(=O)CCC(=O)Nc1nccs1,-31.5%,19.6%,1.9%,-12.7%,-1.5%
CC1(C)Cc2cccc(OCC(O)CNCc3ccccn3)c2O1 (configuration not stated),?,35.4%,?,89.1µM*,8.8%
CCN(C(=O)c1cc2c(s1)-c1ccccc1OC2)c1cc(Cl)ccc1OC,42.0%,93.6%,31.3%[59 µM],43.3%,-12.1%
Cc1ccc(S(=O)(=O)N2[C@H](c3cccc(Cl)c3)CC(=O)[C@@H]3CN(S(=O)(=O)c4ccccc4C)[C@H](c4ccc(Cl)cc4)C[C@@H]32)cc1,/,/,/,/,-2.0%
CC(C)(C)OC(=O)NCCCCCO,-4.7%,31.5%,5.1%[59 µM],-11.7%,20.6%
CCn1ccnc1CNCc1ccc(OCC(O)CN(C)Cc2ccccc2)cc1 (configuration not stated),?,7.9%,/,?,0.9%
CCCC(=O)C1C(=O)CC(C)(C)C(c2cc(C)no2)C1=O (configuration not stated),-11.5%,9.7%,?,50.1µM*,2.0%
COc1ccc(F)cc1S(=O)(=O)N1CC(C)CC(C)C1 (configuration not stated),1.7%,48.8%,32.0%[59 µM],15.2%,-1.0%
CC(=O)Nc1ccc(S(=O)(=O)N2CCC(NC(=O)C(Cc3ccccc3F)NC(C)=O)CC2)cc1 (configuration not stated),-0.1%,22.6%,17.5%,-2.1%,-14.8%
C[N+]1(CCCCSc2ccc(O)cc2)CCCCC1,?,3.0%,?,-2.8%,?
Cc1ccc(NC(=O)c2cc(C)on2)cc1,-0.7%,15.0%,?,3.2%,7.5%
C[C@@H]1C(=O)OC2C[C@@]34[C@H]5C[C@@H](C(C)(C)C)[C@@]36C(O)C(=O)O[C@H]6O[C@@]4(C(=O)O5)[C@]21O (some centres not stated),/,/,29.3%[59 µM],/,/
Cc1ccc(/C=C/C2=Cc3c(sc(NC(=O)CSc4n[nH]c(N)n4)c3C#N)C(C)(C)C2)o1,?,/,8.91µM*,/,/
Cc1cc(Br)ccc1NC(=O)CN1CCN(c2ccccn2)CC1,0.1%,50.2%,28.6%[2.33 µM],-13.1%,-9.4%
O=C(Nc1c(C(=O)c2ccccc2)oc2ccccc12)c1cc(=O)c2ccccc2o1,0.6%,41.8%,1.1%[59 µM],0.0%,-1.1%
O=C1NCCN/C1=C\C(=O)c1ccc(Br)cc1,-16.2%,10.8%,50.1µM*,-24.9%,0.9%
